Assay [1] can be described thus: optical density shifts of acrAB sulA E. coli – strain DRC41, OD650, 48 h, E. coli filamentation inducer project, primary screen (AID 1152).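 Also: E. coli MC1000 strain DRC41 lacking acrAB efflux pump and sulA.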 The note with it: higher = more signal, called active from +8 up or from −8 down.
A short description of assay [2]: probe aLefty1 binding on compound microarray – biochemical, small-molecule microarray, 635/667 nm fluorescence, primary screen (AID 1153).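 Also: score merges spot fluorescence with signal-to-noise ratio from the scanned slide images.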 Conditions: higher = more signal.
The nature of assay [3]: plasmodial surface anion channel blockers, osmotic lysis – cell-based, P. falciparum Indochina, OD700, 1 h, primary screen (AID 1154). The note with it: P. falciparum Indochina infected RBC osmotic lysis, higher = more signal, called active from +8 up or from −8 down.
A short description of assay [4]: plasmodial surface anion channel blockers, osmotic lysis – cell-based, P. falciparum Indochina, OD700, 2 h, primary screen (AID 1155).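 Also: lysis reports solute entry through the parasite surface anion channel PSAC.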 The note with it: P. falciparum Indochina infected erythrocytes, higher = more signal, called active from +8 up or from −8 down.
Assay [5] is described as follows: changes in parasitized red cell lysis, either direction – P. falciparum Indochina, OD700, 3 h, PSAC antagonist project, primary screen (AID 1156). Conditions: P. falciparum-infected erythrocytes, osmotic lysis, higher = more signal, called active from +8 up or from −8 down.
Assay [6] is described as follows: plasmodial surface anion channel blockers, osmotic lysis – cell-based, P. falciparum Indochina, OD700, 18 h, primary screen (AID 1157). Conditions: P. falciparum Indochina infected erythrocytes, osmotic lysis OD700, 18 h; higher = more signal, called active from +8 up or from −8 down.
A short description of assay [7]: S6 kinase pathway phospho-S6 level changes – cell-based, A549, cytoblot, luminescence, serum-stimulated, primary screen (AID 1158).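 Also: serum-stimulated A549 lung adenocarcinoma cells; signal is phosphorylated S6 detected by cytoblot immunostaining with HRP secondary.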 Conditions: 5 h, higher = more signal.
Assay [8] has as its target NADPH oxidase 2 (Homo sapiens) (UniProt P04839). As to the kind of experiment: compounds shifting NOX2 Amplex Red fluorescence – cell-based, HEK293-NOX2, PMA-stimulated, NOX inhibitor project, primary screen (AID 1159). Also: test concentration not given here. The note with it: 45 min, higher = more signal, called active from +8 up or from −8 down.
For assay [9], the target named is NADPH oxidase 4 (Homo sapiens) (UniProt Q9NPH5). As to the kind of experiment: compounds shifting NOX4 Amplex Red fluorescence – cell-based, HEK293-NOX4, tetracycline-induced, NOX inhibitor project, primary screen (AID 1160). The note with it: HEK293-NOX4, Amplex Red H2O2 fluorescence, 45 min; higher = more signal, called active from +8 up or from −8 down.
Assay [10] has as its target NADPH oxidase 5 (Homo sapiens) (UniProt Q96PH1). The assay can be described thus: compounds shifting NOX5 Amplex Red fluorescence – cell-based, HEK293-NOX5, NOX inhibitor project, primary screen (AID 1161). The note with it: HEK293-NOX5, ionomycin, 45 min, higher = more signal.
A short description of assay [11]: compound effects on lung adenocarcinoma cell viability – A549, calcein-AM fluorescence, 48 h, basal, profiling panel (AID 1162). Also: test concentration not given here. The note with it: higher = more signal.
Assay [12] is described as follows: compound effects on differentiated 3T3-L1 adipocyte viability – cell-based, 3T3-L1 adipocytes, calcein-AM fluorescence, 48 h, basal, profiling panel (AID 1163). Also: test concentration not given here. The note with it: 3T3-L1 adipocytes viability, higher = more signal.
A short description of assay [13]: compound effects on hepatocellular carcinoma cell viability – HepG2, calcein-AM fluorescence, 48 h, basal, profiling panel (AID 1164). Also: test concentration not given here. The note with it: higher = more signal.
Assay [14] is described as follows: compound effects on multiple myeloma cell viability – MM1S, calcein-AM fluorescence, 48 h, basal, profiling panel (AID 1165).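 Also: viability of MM1S multiple myeloma cells under basal unstimulated conditions; test concentration not given here.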 The note with it: higher = more signal.
The nature of assay [15]: calcein-AM signal in unstimulated myeloma cells – cell-based, calcein-AM fluorescence, 48 h, PK04 Diversity Set, profiling panel (AID 1166).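 Also: cells grown under basal conditions without added stimulus; test concentration not given here.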 Conditions: RPMI8226 myeloma viability, higher = more signal.
A short description of assay [16]: JC-1 mitochondrial signal, unstimulated HepG2 cells – cell-based, JC-1 fluorescence, 24 h, 100 nL compound, profiling panel (AID 1167). Also: test concentration not given here. Conditions: HepG2 mitochondrial potential, higher = more signal.
A short description of assay [17]: JC-1 mitochondrial signal, unstimulated adipocytes – cell-based, JC-1 fluorescence, 3T3-L1 adipocytes, 24 h, 100 nL compound, profiling panel (AID 1168). Also: test concentration not given here. Conditions: JC-1 mitochondrial fluorescence, higher = more signal, called active from +8 up or from −8 down.
Assay [18] can be described thus: JC-1 mitochondrial signal, unstimulated myeloma cells – cell-based, JC-1 fluorescence, RPMI8226, 24 h, 100 nL compound, profiling panel (AID 1169). Also: test concentration not given here. Conditions: JC-1 mitochondrial potential fluorescence, higher = more signal.
Assay [19] is described as follows: JC-1 mitochondrial signal, unstimulated MM1S myeloma – cell-based, JC-1 fluorescence, 24 h, 100 nL compound, profiling panel (AID 1170). Also: test concentration not given here. Conditions: MM1S mitochondrial potential, higher = more signal.
Assay [20] is described as follows: resazurin metabolic signal in A549 cells – cell-based, resazurin fluorescence, 24 h, PK04 Diversity Set, profiling panel (AID 1171). Also: test concentration not given here. The note with it: A549 viability, higher = more signal, called active from +8 up or from −8 down.

The structures appear in SMILES notation. Calls of active or inactive are those of the source.

NADPH oxidase 2 (Homo sapiens), sequence (P04839 whole entry, looked up): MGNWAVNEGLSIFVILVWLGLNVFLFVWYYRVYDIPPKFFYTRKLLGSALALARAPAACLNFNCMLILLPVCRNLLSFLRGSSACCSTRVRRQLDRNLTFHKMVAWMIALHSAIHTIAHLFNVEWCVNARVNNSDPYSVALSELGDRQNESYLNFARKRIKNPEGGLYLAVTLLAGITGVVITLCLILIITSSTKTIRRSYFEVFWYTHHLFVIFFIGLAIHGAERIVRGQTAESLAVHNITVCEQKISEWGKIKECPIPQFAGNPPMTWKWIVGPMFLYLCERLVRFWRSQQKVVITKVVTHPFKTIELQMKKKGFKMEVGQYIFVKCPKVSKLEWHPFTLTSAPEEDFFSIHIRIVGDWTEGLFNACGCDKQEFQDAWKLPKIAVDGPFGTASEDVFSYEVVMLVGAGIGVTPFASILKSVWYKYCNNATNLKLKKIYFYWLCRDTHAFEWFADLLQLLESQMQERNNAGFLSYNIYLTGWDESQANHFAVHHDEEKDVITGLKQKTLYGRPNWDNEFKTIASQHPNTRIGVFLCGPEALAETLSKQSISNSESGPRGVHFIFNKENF
NADPH oxidase 4 (Homo sapiens), sequence (Q9NPH5 whole entry, looked up): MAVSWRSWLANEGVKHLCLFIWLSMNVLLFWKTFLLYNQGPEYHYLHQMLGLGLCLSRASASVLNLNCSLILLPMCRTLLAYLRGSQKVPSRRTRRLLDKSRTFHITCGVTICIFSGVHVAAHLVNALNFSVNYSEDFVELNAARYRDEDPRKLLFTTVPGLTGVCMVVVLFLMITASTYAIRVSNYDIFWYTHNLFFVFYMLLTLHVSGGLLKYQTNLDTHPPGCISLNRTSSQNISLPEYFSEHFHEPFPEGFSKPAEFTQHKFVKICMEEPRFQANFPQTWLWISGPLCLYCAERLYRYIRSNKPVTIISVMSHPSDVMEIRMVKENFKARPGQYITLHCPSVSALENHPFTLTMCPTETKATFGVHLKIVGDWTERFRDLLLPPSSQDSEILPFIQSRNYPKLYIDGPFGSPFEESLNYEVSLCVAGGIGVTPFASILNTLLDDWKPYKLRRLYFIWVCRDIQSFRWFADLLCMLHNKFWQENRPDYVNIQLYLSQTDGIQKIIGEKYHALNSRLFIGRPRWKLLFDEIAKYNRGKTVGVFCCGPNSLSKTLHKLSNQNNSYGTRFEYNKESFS
NADPH oxidase 5 (Homo sapiens), sequence (Q96PH1 whole entry, looked up): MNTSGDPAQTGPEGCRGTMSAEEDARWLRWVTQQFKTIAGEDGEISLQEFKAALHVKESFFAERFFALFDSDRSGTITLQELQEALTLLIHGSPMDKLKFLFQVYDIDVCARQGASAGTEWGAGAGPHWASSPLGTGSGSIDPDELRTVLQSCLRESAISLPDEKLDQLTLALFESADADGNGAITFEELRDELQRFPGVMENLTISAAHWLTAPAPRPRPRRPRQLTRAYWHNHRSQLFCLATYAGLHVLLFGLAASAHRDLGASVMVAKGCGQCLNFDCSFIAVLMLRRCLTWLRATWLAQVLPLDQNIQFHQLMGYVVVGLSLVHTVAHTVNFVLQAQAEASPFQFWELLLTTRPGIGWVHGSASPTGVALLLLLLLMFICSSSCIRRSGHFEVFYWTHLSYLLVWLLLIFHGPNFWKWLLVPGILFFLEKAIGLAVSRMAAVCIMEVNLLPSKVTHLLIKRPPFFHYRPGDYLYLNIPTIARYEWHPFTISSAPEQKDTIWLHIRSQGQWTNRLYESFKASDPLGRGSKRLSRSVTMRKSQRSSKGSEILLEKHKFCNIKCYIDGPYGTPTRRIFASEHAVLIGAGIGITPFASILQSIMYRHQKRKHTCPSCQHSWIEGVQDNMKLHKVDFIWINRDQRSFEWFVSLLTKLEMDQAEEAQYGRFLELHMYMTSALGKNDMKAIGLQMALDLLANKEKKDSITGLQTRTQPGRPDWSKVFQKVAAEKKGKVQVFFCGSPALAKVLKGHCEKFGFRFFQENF

On to `COc1ccc([Si](C)(C)[C@@H]2[C@@H](CCn3cc([C@H](O)c4ccccc4)nn3)O[C@]3(C(=O)N(Cc4cccc(N5C(=O)c6cccc7cccc5c67)c4)c4ccccc43)[C@H]2C)cc1`, for which the z-score is -0.603 (inactive) in assay [1]; 1.8 (inactive) in assay [3]; 0.662 (inactive) in [4]; 1.1 (inactive) in [5]; 0.794 (inactive) in assay [6]; -0.256 in assay [7]. For the same molecule, the z-score in assay [8] was 1.08 (inactive); in assay [9], 1.48 (inactive); in assay [10], 2.2; in assay [11], -0.381; in assay [12] it was 0.0092; in assay [13], 0.3. The z-score in assay [14] was -0.189; in [15], -2.11; in [16], 1.07; in assay [17] it was -0.265 (inactive); in assay [18], -0.681; in assay [19], -0.193. In addition, the z-score in assay [20] is -1.26 (inactive). For the same molecule, in assay [2], the composite z-score was determined as 0.0056.

Regarding `COC(=O)[C@@]1(Cc2ccccc2)[C@H]2c3cc(C(=O)N4CCCC4)n(CCSCCO)c3C[C@H]2CN1C(=O)c1ccccc1`, the z-score in [1] is -1.88 (inactive); in [3], 1.5 (inactive); in assay [4] it was 0.636 (inactive); in [5] it was 0.57 (inactive); in [6], 0.691 (inactive); in assay [7] it was -0.653. The z-score was 0.957 (inactive) in assay [8]; -0.446 (inactive) in assay [9]; -0.987 in assay [10]; -0.52 in assay [11]; 0.629 in assay [12]; 0.422 in assay [13]. For the same molecule, the z-score was -0.451 in [14]; -0.874 in [15]; 0.59 in assay [16]; -1.19 (inactive) in assay [17]; 0.26 in assay [18]; 0.0172 in assay [19]. Besides, the z-score in assay [20] is -0.845 (inactive). The same molecule displayed a composite z-score in assay [2] of 0.597.

Regarding `COCCOC(=O)N1C(=O)[C@@]2(c3cc(C#CCC(C(=O)OC)C(=O)OC)ccc31)[C@H](C(=O)NC[C@H](O)c1ccccc1)[C@H]1C(=O)O[C@H](c3ccccc3)[C@H](c3ccccc3)N1[C@@H]2c1ccc(O)cc1`, the z-score in assay [1] was -0.128 (inactive); in assay [3], 2.35 (inactive); in assay [4], -0.27 (inactive); in assay [5], 0.283 (inactive); in [6], 0.27 (inactive); in assay [7] it was 0.0648. For the same molecule, the z-score in assay [8] was 1.71 (inactive); in [9], 1.01 (inactive); in assay [10], 1.84; in assay [11], 0.395; in assay [12], 0.408; in [13], 1.26. The z-score in assay [14] was -0.99; in [15] it was -1.74; in [16] it was 0.126; in [17], -0.489 (inactive); in assay [18], -0.39; in assay [19] it was -0.491. In [20], the z-score is -0.227 (inactive). In assay [2], this molecule showed a composite z-score of 0.0977.

In the case of `CCOC(=O)C=Cc1cc(F)ccc1O`, the z-score in assay [1] is -1.38 (inactive); in [3], 16.6 (active); in assay [4] it was -0.347 (inactive); in assay [5], 0.782 (inactive); in assay [6], -1.23 (inactive); in [7] it was 0.684. Moreover, the z-score is -4.77 (inactive) in assay [8]; -3.25 (inactive) in assay [9]; -4.14 in assay [10]; -1.13 in assay [11]; 0.749 in assay [12]; -0.714 in assay [13]. The z-score in assay [14] was -0.633; in [15] it was -1.39; in [16], -1.19; in assay [17] it was -0.966 (inactive); in [18], 0.287; in assay [19], -0.0774. Further, in assay [20], the z-score was 0.0142 (inactive). The molecule also gave a composite z-score in [2] of 0.0355.

In the case of `C=C(/C(=C/C[C@H](OC(=O)c1ccncc1)c1cccc(OCCO)c1)c1cnc2ccccc2c1)C(C)C`, the z-score in [1] was -0.599 (inactive); in assay [3] it was 6.01 (inactive); in assay [4], 2.44 (inactive); in assay [5], -2.09 (inactive); in assay [6], 0.626 (inactive); in assay [7] it was -0.787. Also, the z-score in assay [8] is -4.67 (inactive); in assay [9], -0.946 (inactive); in [10], -1.49; in assay [11], -1.69; in [12], -1.31; in assay [13], -3.17. Moreover, the z-score is -3.07 in assay [14]; -2.93 in assay [15]; -0.437 in assay [16]; -0.649 (inactive) in assay [17]; -0.0462 in assay [18]; -0.888 in assay [19]. Besides, in assay [20], the z-score is -1.68 (inactive). In addition, the composite z-score in assay [2] is -0.0046.

On to `O=C1C[C@@](C(=O)NCc2ccccc2)(c2ccc([N+](=O)[O-])cc2)[C@@H](c2ccc(CO)cc2I)N1CC12CC3CC(CC(C3)C1)C2`, for which the z-score is 0.832 (inactive) in [1]; 8.97 (active) in assay [3]; 1.41 (inactive) in assay [4]; 2.53 (inactive) in assay [5]; 0.301 (inactive) in assay [6]; 2.5 in [7]. In addition, the z-score in assay [8] is -1.38 (inactive); in assay [9], -4.29 (inactive); in assay [10], -3.82; in assay [11] it was -1.84; in assay [12], 0.684; in [13] it was -2.67. Moreover, the z-score in assay [14] was -2.99; in [15], -4.33; in [16] it was 0.878; in assay [17], -0.473 (inactive); in assay [18] it was -1.03; in [19] it was -0.91. For the same molecule, the z-score in assay [20] was -1.63 (inactive). In addition, the composite z-score in assay [2] is -0.641.

Consider `CCOC(=O)C=Cc1ccccc1O`, for which the z-score is -0.646 (inactive) in assay [1]; 19.4 (active) in assay [3]; 2.46 (inactive) in assay [4]; 0.784 (inactive) in [5]; -1.43 (inactive) in assay [6]; 1.47 in assay [7]. In addition, the z-score was -4.38 (inactive) in assay [8]; -2.24 (inactive) in [9]; -4.65 in [10]; -0.759 in assay [11]; 0.234 in [12]; -0.944 in assay [13]. Further, the z-score is 0.226 in [14]; -0.529 in [15]; -0.503 in [16]; -0.35 (inactive) in assay [17]; -0.986 in assay [18]; -1.64 in assay [19]. Moreover, the z-score in [20] was 0.0931 (inactive). The molecule further came in with a composite z-score in assay [2] of 0.135.

`CC(=O)N1CC(C(O)C2C=CC3C(=O)NC(=O)C3N2Nc2ccc(Cl)cc2Cl)c2ccccc21` (stereo not given): the z-score is -1.14 (inactive) in [1]; 3.47 (inactive) in assay [3]; 1.36 (inactive) in [4]; -0.0499 (inactive) in assay [5]; 1.17 (inactive) in assay [6]; -0.746 in [7]. Besides, the z-score is -0.849 (inactive) in assay [8]; -4.86 (inactive) in assay [9]; -2.57 in assay [10]; 1.08 in [11]; -0.753 in assay [12]; 0.46 in assay [13]. Further, the z-score is -0.452 in [14]; 0.0876 in [15]; -1.29 in assay [16]; -0.229 (inactive) in [17]; -0.212 in [18]; 0.644 in assay [19]. Further, the z-score in assay [20] was -0.554 (inactive). This molecule also came in with a composite z-score in assay [2] of 0.176.

On to `COCC1C2CC[C@H]3C(OCc4ccc(OC)cc4)OC[C@]4(C)[C@H]3C2=C(CN4C(=O)OC(C)(C)C)[C@H](C)C1COC` (stereo not given in full), for which the z-score in assay [1] is -1.23 (inactive); in [3], 3.68 (inactive); in assay [4], -0.556 (inactive); in assay [5] it was 0.308 (inactive); in [6] it was -2.05 (inactive); in [7], 2.25. In addition, the z-score is -1.53 (inactive) in [8]; -1.89 (inactive) in assay [9]; -2.99 in assay [10]; -0.226 in assay [11]; 0.335 in [12]; 0.919 in assay [13]. The z-score in [14] is -2.64; in assay [15], -4.48; in [16] it was 5.54; in assay [17], -0.664 (inactive); in assay [18] it was -0.205; in [19] it was -1.22. For the same molecule, the z-score in [20] is -0.0834 (inactive). For the same molecule, in [2], the composite z-score is -0.302.

The values are drawn from PubChem BioAssay.
